IMPase Li inh: qHTS Assay for Identifying the Cell-Membrane Permeable IMPase Inhibitors: Potentiation with Lithium; 210,000 tested, 0.35% active; AID 1457, 2008; Potency, µM (series often up to 59.4 µM), for the others: at the highest dose activity, negative = IMPase inhibition, usual class: inhibitors; CHO-M1 cells, IP1 TR-FRET (IP-One), carbachol + lithium; active means well fitted curve in the direction sought with a large enough effect; inconclusive means small, poorly fitted or top-dose-only effect, or another doubt; inactive means no such curve, though single readings can be large; an effect the other way counts as inactive or inconclusive;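 further: IP1 builds up when IMPase is blocked and the TR-FRET signal falls; plate controls were basal vehicle for no effect and high inhibitor control for full effect; nearly all actives have a fitted effect of over 50% in size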
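Readout is a homogeneous TR-FRET IP1 immunoassay (Ex 320, Em 665 and 620), where raised cytosolic IP1 lowers signal. Cells were CHO-M1 treated 30 min at 37C with test compounds plus a little lithium; AC50 values came from Hill-equation fitting.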
KinaseGlo FLuc: Counterscreen for Luciferase (Kinase-Glo TM) Inhibition. Luciferin 4-monooxygenase (Photuris pensylvanica), Q27757. Kinase-Glo luciferase, ATP luminescence, 8 min. Potency, µM (highest dose often 38.3 µM), for the others: top-dose activity change, negative = inhibition, hits mostly inhibitors. 200,000 tested, 0.28% active; active means well fitted curve in the direction sought with a large enough effect; inconclusive means small, poorly fitted or top-dose-only effect, or another doubt; inactive means no such curve, though single readings can be large; an effect the other way counts as inactive or inconclusive; further: nearly all actives have a fitted effect of over 60% in size
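Inhibition of Kinase-Glo luciferase light generation was assessed at 10 uM ATP in pH 7.2 imidazole buffer, with luminescence measured after eight minutes at ambient temperature.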
HPGD inh: qHTS Assay for Inhibitors of HPGD (15-Hydroxyprostaglandin Dehydrogenase); purified HPGD, NADH fluorescence kinetic, PGE2 substrate; Potency, µM, without a hit: top-dose activity change, negative = inhibition, hits mostly inhibitors; 150,000 tested, 4.3% active; AID 894, 2007
Target sequence (P15428 whole entry, looked up): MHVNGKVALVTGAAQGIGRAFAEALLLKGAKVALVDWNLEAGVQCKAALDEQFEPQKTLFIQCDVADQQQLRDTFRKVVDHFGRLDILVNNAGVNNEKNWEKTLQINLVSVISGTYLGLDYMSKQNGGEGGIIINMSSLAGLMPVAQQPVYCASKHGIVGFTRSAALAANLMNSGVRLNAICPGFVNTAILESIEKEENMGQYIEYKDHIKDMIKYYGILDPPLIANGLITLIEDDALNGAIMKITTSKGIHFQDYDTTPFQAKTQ
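20 nM HPGD preincubated 15 min at room temperature with compound in 50 mM Tris-HCl pH 8, 0.01% Tween 20. Started with 1 mM NAD+ and 30 uM prostaglandin E2; NADH fluorescence (360/450 nm) read 5 times over 30-s intervals, last minus first.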
ALDH1A1 inh: qHTS Assay for Inhibitors of Aldehyde Dehydrogenase 1 (ALDH1A1). Purified ALDH1A1, NADH fluorescence, propionaldehyde substrate. Potency, µM (doses to about 75.3 µM), inactives show top-dose activity, negative = inhibition, usual class: inhibitors. Aldehyde dehydrogenase 1A1 (Homo sapiens), P00352. 220,000 tested, 7.3% active;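 further: plate controls were no enzyme wells and a reference inhibitor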
Target sequence (P00352 whole entry, looked up): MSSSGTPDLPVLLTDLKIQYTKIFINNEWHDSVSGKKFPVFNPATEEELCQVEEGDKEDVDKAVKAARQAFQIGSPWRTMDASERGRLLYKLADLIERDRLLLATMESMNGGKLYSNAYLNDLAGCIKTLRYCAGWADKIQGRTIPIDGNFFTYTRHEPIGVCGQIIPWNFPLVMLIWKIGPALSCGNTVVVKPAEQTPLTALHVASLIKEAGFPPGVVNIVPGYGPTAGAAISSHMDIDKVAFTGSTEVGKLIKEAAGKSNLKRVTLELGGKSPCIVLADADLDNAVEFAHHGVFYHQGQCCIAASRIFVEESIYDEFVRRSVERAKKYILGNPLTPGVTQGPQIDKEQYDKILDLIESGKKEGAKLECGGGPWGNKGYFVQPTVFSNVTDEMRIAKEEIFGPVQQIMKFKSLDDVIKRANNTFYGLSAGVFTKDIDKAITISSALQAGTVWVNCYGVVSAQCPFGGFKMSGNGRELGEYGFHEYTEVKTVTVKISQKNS
Lamin A splicing: qHTS Assay for Modulators of Lamin A Splicing; HeLa LMNA splicing GFP/RFP minigene ratio, 48 h; Potency, µM (series often up to 46.1 µM), for the others: at the highest dose ratio change, negative = inhibition, actives largely listed as inhibitors; 200,000 tested, 0.01% active; AID 1487, 2009; active means well fitted inhibition curve with a large enough effect in the signal ratio, with a control signal flat, not every such curve was filed as active; inconclusive means small, poorly fitted or top-dose-only effect, or effect the other way, or a change in a side signal; the % refers to the signal ratio
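S3 HeLa stable clones carrying a lamin A-EGFP splicing minigene plus DsRed2 were seeded at 600 cells/well in Opti-MEM with 2% FBS, pin-dosed and incubated 48 h at 37°C. Acumen cytometry (488 nm) gave the GFP/RFP total-intensity ratio.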
* = called active by the depositor; ! = a repeat was not active; [ ] = remark or other dose. Rows were chosen to be rich in hits. Some 9% of all compounds tested hit in one or more screens of this group. Unless noted, the call rests on the fitted dose curve; in most records, active means well fitted inhibition curve with a large enough effect (not every such curve was filed as active); inconclusive means small, poorly fitted or top-dose-only effect, or another doubt; inactive means no such curve, though single readings can be large or run the other way. Unless noted, on the % scale 0 is the no-effect control and ±100 the full control effect; potency means the concentration at half of the fitted maximal effect.

COc1ccc(-n2c(C)nc3cc(C(=O)N4CCC5(CC4)OCCO5)ccc32)cc1 was read as IMPase Li inh -3.5%[38.3 µM], KinaseGlo FLuc -1.6%, HPGD inh 12.6µM*, ALDH1A1 inh inconclusive and Lamin A splicing -10.6%.
Screening CC(C)[C@]1(NC(=O)[C@@H]2C=C3c4cccc5[nH]cc(c45)C[C@H]3N(C)C2)O[C@@]2(O)C3CCCN3C(=O)[C@H](Cc3ccccc3)N2C1=O (stereo partly specified) returned IMPase Li inh 13.5%, KinaseGlo FLuc -8.2%, HPGD inh inconclusive and ALDH1A1 inh inconclusive.
For Cc1c(O)c(O)cc2c1CC=C1[C@]3(C)CC[C@]4(C)CC[C@@](C)(C(=O)O)CC4[C@]3(C)CC[C@]12C (stereo partly specified) the results were IMPase Li inh -2.5%, KinaseGlo FLuc -1.9%, HPGD inh 17.8µM*, ALDH1A1 inh -5.5% and Lamin A splicing inconclusive.
Screening N[C@@H](CP(=O)(O)O)C(=O)O returned IMPase Li inh 4.8%, KinaseGlo FLuc -0.7%[7.66 µM], HPGD inh -2.2% and ALDH1A1 inh 7.9%[13.5 µM].
COc1ccc(N2C(=O)CC(N3CC=C(c4ccccc4)CC3)C2=O)cc1 (stereo unspecified) was read as IMPase Li inh 10.2%[38.3 µM], KinaseGlo FLuc 1.6%, HPGD inh inconclusive, ALDH1A1 inh 10µM* and Lamin A splicing -1.1%.
For CCOC(=O)CC(SP(=O)(OC)OC)C(=O)OCC (stereo unspecified) the results were IMPase Li inh -10.9%, HPGD inh -21.1% and ALDH1A1 inh 11.2µM*.
For O=c1[nH]c(=O)n(Cc2ccccc2)c(O)c1C=Nc1ccc(CN2CCOCC2)cc1 the results were ALDH1A1 inh 14.1µM* and Lamin A splicing 11.6%.
Screening CCCCCOc1ccc(C)cc1CN(CCCl)CCCl returned ALDH1A1 inh 20µM*.
Screening COc1ccc(C2=NCc3nnc(C)n3-c3ccc(Cl)cc32)cc1Cl returned IMPase Li inh 4.9%, KinaseGlo FLuc 2.4%, HPGD inh -26.4%, ALDH1A1 inh inconclusive and Lamin A splicing inconclusive.
`Cc1cc(N2C(=O)CC(N3CCC(n4c(=O)[nH]c5ccccc54)CC3)C2=O)no1` (stereo unspecified) gave IMPase Li inh 15.3%[38.3 µM], KinaseGlo FLuc 1.2%, HPGD inh -10.5%, ALDH1A1 inh inconclusive and Lamin A splicing 1.3%.
`Clc1ccc2c(c1)C(c1ccccc1Cl)=NCc1nnc(N3CCN(CCSc4ccccc4)CC3)n1-2` gave IMPase Li inh 19.2%[38.3 µM], KinaseGlo FLuc -3.0%, HPGD inh -9.1%, ALDH1A1 inh inconclusive and Lamin A splicing inconclusive.
O=[As](O)(O)c1ccc2nc3cc([As](=O)(O)O)ccc3nc2c1 was read as IMPase Li inh -2.2%, KinaseGlo FLuc 2.5%[7.66 µM], HPGD inh -6.2% and ALDH1A1 inh 2.7%[13.5 µM].
Screening CC(=O)Nc1ccc(C2CN(C)CC2C(=O)c2ccc(Cl)cc2)cc1 (stereo unspecified) returned IMPase Li inh 12.3%, KinaseGlo FLuc -0.8%, ALDH1A1 inh inconclusive and Lamin A splicing 12.9%[46 µM].
`O=C(c1ccc2c(c1)ncn2-c1ccc(F)cc1F)N1CCC2(CC1)OCCO2` gave IMPase Li inh 4.8%, KinaseGlo FLuc 1.0% and ALDH1A1 inh inconclusive.
For O=C(c1ccc2c(c1)OCO2)N1CCC2(CC1)OCCO2 the results were IMPase Li inh 21.2%[38.3 µM], KinaseGlo FLuc 3.9%, HPGD inh 25.1µM*, ALDH1A1 inh 5.1% and Lamin A splicing 3.8%.
COc1cc(CC2C(=O)N(C)C(=O)N(C)C2=O)ccc1OCc1ccccc1 was read as IMPase Li inh -11.2%[38.3 µM], KinaseGlo FLuc -0.6%, HPGD inh -11.5%, ALDH1A1 inh inconclusive and Lamin A splicing 3.1%.
Screening COc1ccc(C2=NCC(=O)N(CC(=O)NCc3ccco3)c3sc4c(c32)CCCC4)cc1 returned IMPase Li inh 0.2%[38.3 µM], KinaseGlo FLuc -4.3%, HPGD inh -6.4%, ALDH1A1 inh 15.8µM* and Lamin A splicing inconclusive.
Cc1ccccc1-n1c(O)c(/C=C/C=Nc2ccccc2)c(=O)[nH]c1=O was read as IMPase Li inh -4.6%, KinaseGlo FLuc 0.7%, HPGD inh -27.3%, ALDH1A1 inh -3.0% and Lamin A splicing inconclusive.
Screening C[C@@H](N)[C@@H](O)c1ccc(O)c(O)c1 returned IMPase Li inh 12.0%, ALDH1A1 inh 2.0% and Lamin A splicing inconclusive.
For CCOc1c(P(=S)(N(C)C)N(C)C)c(C)nn1-c1ccccc1 the results were IMPase Li inh 3.4%, KinaseGlo FLuc -0.6%, HPGD inh -3.9%, ALDH1A1 inh 3.0% and Lamin A splicing -14.1%.
For CCCCCCCCOC(=O)c1ccccc1C(=O)OCCCCCCCC the results were IMPase Li inh 3.4%, HPGD inh -10.1%, ALDH1A1 inh 25.1µM* and Lamin A splicing inconclusive.
For CCOc1ccc(N2C(=O)/C(=C\c3cccs3)C(=O)NC2=S)cc1 the results were IMPase Li inh 16.0%, KinaseGlo FLuc -6.3%, ALDH1A1 inh 17.8µM* and Lamin A splicing -17.8%[46 µM].
For N#CC(c1ccc(Cl)cc1)N1CCOCC1 (stereo unspecified) the results were IMPase Li inh -13.1%, KinaseGlo FLuc 2.6% and ALDH1A1 inh 21.9%.
For OCC(CBr)(CBr)CBr the results were IMPase Li inh 0.8%, HPGD inh -9.0% and ALDH1A1 inh 17.8µM*.
For CN(C)C1C(=O)C(C(N)=O)=C(O)[C@@]2(O)C(=O)C3=C(O)c4c(O)cccc4[C@@](C)(O)C3[C@H](O)C12 (stereo partly specified) the results were IMPase Li inh 3.16µM*, KinaseGlo FLuc -7.3%, HPGD inh inconclusive and ALDH1A1 inh 7.08µM*.
For C(=NC1CCCCC1)=NC1CCCCC1 the results were IMPase Li inh 5.8%, HPGD inh -0.7% and ALDH1A1 inh -8.4%.
Cc1ccc(S(=O)(=O)NC(CC(=O)N2CCC3(CC2)OCCO3)c2ccco2)cc1 (stereo unspecified) was read as IMPase Li inh 22.5%[38.3 µM], KinaseGlo FLuc 1.6%, HPGD inh -1.6%, ALDH1A1 inh 12.6µM* and Lamin A splicing -3.3%.
For COc1ccc(CCNCc2ccncc2)cc1OC the results were IMPase Li inh 10.9%[38.3 µM], KinaseGlo FLuc -3.1%, HPGD inh -8.3%, ALDH1A1 inh 12.6µM* and Lamin A splicing 10.8%.
CCOC(=O)N1CCN(C(=O)c2ccc3c(=O)n(CCC4=CCCCC4)c(=S)[nH]c3c2)CC1 was read as IMPase Li inh -13.9%[38.3 µM], KinaseGlo FLuc 0.0%, HPGD inh -14.2%, ALDH1A1 inh 7.94µM* and Lamin A splicing 1.3%.
`CC(=O)Nc1ccc(N(C(=O)Cn2nnc3ccccc32)C(C(=O)NC2CCCC2)c2ccc(O)c(O)c2)cc1` (stereo unspecified) gave IMPase Li inh 4.7%, KinaseGlo FLuc 1.7%, ALDH1A1 inh -10.4% and Lamin A splicing inconclusive.
Screening CN(C)c1ccc(N=Nc2ccccc2)cc1 returned IMPase Li inh 5.7%, HPGD inh -10.6% and ALDH1A1 inh inconclusive.
For N/C(=N\N=C/c1ccc(-c2ccc(O)c(C(=O)O)c2)o1)N[N+](=O)[O-] the results were IMPase Li inh 19.7%[38.3 µM], KinaseGlo FLuc -16.4%, HPGD inh 7.08µM*, ALDH1A1 inh inconclusive and Lamin A splicing 11.0%.

Screens as filed in PubChem BioAssay.
